# Among all 48,000 compounds or so, about 13,000 (27%) showed an effect of 50% or more. The list shows a part of the results.
# Test system: Wolbachia pipientis
# Assay: Anti-Wolbachia Cell-Based Screen
# Format: functional
# Parameters: scale not given: in the data most compounds retested in dose-response had high values
# Conditions: 5 µM
row,Compound,Percent Effect
1,Cc1cccc(NCCOc2cccc(C#N)c2)c1C(N)=O,-11.96%
2,Cc1cccc2c1nc(CCO)n2-c1ccc(C(=O)N2CCOCC2)o1,-4.594%
3,Cn1ncc2c(=O)[nH]c(CN3CCCC3CC3CCCCC3)nc21 (stereo not drawn),-0.1708%
4,CCN1CC(C(=O)NCc2nc(C3CCCCC3)no2)CC1=O (stereo not drawn),-30.34%
5,CSc1ccc(C)c(C(=O)N2CCCC(n3cncn3)C2)c1 (stereo not drawn),94.98%
6,O=C(NCC1CC1)[C@H]1C[C@@H]2CN(C(=O)NCC3CCCCC3)C[C@H]1O2,9.811%
7,O=C(CCNC(=O)c1ccoc1)NCc1ccccc1F,0.6342%
8,COc1cc(C)cc(OC)c1C(C(=O)O)N(C)Cc1c(C)nn(C)c1C (stereo not drawn),77.2%
9,C[C@@H]1CN(c2cccnn2)CC[C@@]1(O)C1CCOCC1,104.1%
10,COCCN1CCCC1c1ccnc(-c2ccccc2)n1 (stereo not drawn),120.2%
11,Cc1cc(C)c(CNC(=O)NCC(O)COc2ccccc2)c(=O)[nH]1 (stereo not drawn),-7.857%
12,Cc1ccc(NC(=O)CS(=O)(=O)NC2CCC(C)CC2)nc1 (stereo not drawn),0.19%
13,COCC(=O)N1CCC2(CCC(C(=O)N3CCCC3)O2)CC1 (stereo not drawn),-11.51%
14,Cc1cccc(C(=O)N2CCn3cnc(COCC4CC4)c3C2)c1,-5.443%
15,COc1nccc(N2CCN(Cc3ccc(C)cc3)C(=O)C2)c1C#N,5.242%
16,COc1ccc(NC(=O)N2CCCC(CO)C2)c(C)c1 (stereo not drawn),-14.28%
17,c1cnc(CC2CCN(c3cnccn3)CC2)cn1,139.5%
18,CC(C)CN1C(=O)COC[C@@H]1[C@H](O)c1ccc(NC(=O)C2CC2)cc1,-2.654%
19,CN(CCOCC1CC1)C(=O)Nc1ccc([S+](C)[O-])c(F)c1 (stereo not drawn),94.49%
20,CN(CCC(O)c1ccccc1)Cc1nc(-c2ccccc2)no1 (stereo not drawn),118.9%
21,O=C(c1ccc(O)cn1)N1CCOC(Cc2cccc(C(F)(F)F)c2)C1 (stereo not drawn),9.036%

row,Compound,Percent Effect
1,Cc1nn(C)c2nc(-c3ccccn3)nc(NC[C@@H]3CCCO3)c12,-8.15%
2,Cc1cncc(CN2C[C@@H](O)[C@H](Oc3ccccc3)C2)c1,132.9%
3,CS(=O)(=O)N1CCOCC2(CN(Cc3ccc(F)cc3)CCO2)C1.O=C(O)C(F)(F)F (stereo not drawn),-3.432%
4,COc1cc(N2CCCC3(CCN(c4cncnc4)C3=O)C2)ncn1 (stereo not drawn),-10.96%
5,Cc1cc(NCCNc2ccc(C#N)cn2)nc(C)n1,-1.6%
6,CCCN1CCN(C(=O)c2cccnc2-n2cncn2)CC1,5.341%
7,O=C(NCc1ccccn1)NC1CCOc2ccccc21 (stereo not drawn),10.12%
8,O=S(=O)(CCN1CCOC(Cn2cccn2)C1)c1ccccc1 (stereo not drawn),-8.739%
9,CN(Cc1cc(C2CC2)[nH]n1)Cc1cc2ccc(F)cc2[nH]c1=O,-8.263%
10,CC(=O)NC1CCCN(C(=O)Nc2cnc3c(cnn3C(C)C)c2)C1 (stereo not drawn),-1.693%
11,Cc1nc(CC(=O)N2CCOC(c3nc(C(C)(C)C)n[nH]3)C2)cs1 (stereo not drawn),-6.24%
12,CNC(=O)c1cccnc1NCc1ccc(Cn2cccn2)cc1,-20.21%
13,Cc1ccc2c(c1C)OCC2NCc1ccc(C#N)cc1 (stereo not drawn),6.111%
14,CN(C)C(=O)CN(C)C(=O)c1cccn1CCc1ccccc1,-9.709%
15,CN1CC[C@H](c2nnc(Cc3c[nH]c4ccccc34)o2)C1,-2.7%
16,Cc1ccsc1CN(C)c1nc2c(cnn2C(C)(C)C)c(=O)[nH]1,-15.84%
17,COc1ccc(CN2CCN(CCn3ccnc3)CC2)cc1F,154.2%
18,CCc1ncncc1C(=O)NCCNS(=O)(=O)c1ccc(C)cc1,8.343%
19,COc1ccc(OCc2cc(C(=O)N3CCN[C@H](C)C3)n[nH]2)c(Cl)c1,-13.06%
20,CSCC(C)(O)CNc1ncccc1I (stereo not drawn),15.53%
21,CCc1cc(-c2nccn2-c2ccccc2CN2CCOCC2)on1,1.321%

row,Compound,Percent Effect
1,Cn1ccnc1CNC1CCCN(Cc2noc(C3CC3)n2)C1 (stereo not drawn),-20.64%
2,Cc1nc(C)n(C2CCCN(C(=O)CCOCC(C)C)C2)n1 (stereo not drawn),96.93%
3,CCOCC1c2c(cnn2CC2CC2)CCN1C(=O)c1ccncn1.O=C(O)C(F)(F)F (stereo not drawn),-2.874%
4,CN(C)C(=O)CN1CCC2(CCCN(Cc3ccsc3)C2)C1=O (stereo not drawn),-8.794%
5,Cc1nc(CN2CCC3(CCN(C(=O)c4ccoc4C)CC3)C2)cs1.O=C(O)C(F)(F)F,2.621%
6,Cc1cnn(CCC(=O)N2CCC3(CCC(=O)N(CC4CC4)C3)CC2)c1,86.63%
7,CN1CCN(C(=O)c2cnsn2)c2cc(F)ccc21,151.8%
8,N#Cc1cccc(S(=O)(=O)NC2CCN(CC(F)(F)F)C2)c1 (stereo not drawn),11.74%
9,Cc1ccc(C(=O)N2CCC3(CCN3Cc3ccc(F)cc3)C2)cn1.O=C(O)C(F)(F)F (stereo not drawn),111.6%
10,O=C1CO[C@H]2CN(Cc3ccc(C(F)(F)F)cc3)C[C@H]2N1,-16.85%
11,CC(C)(C)OC(=O)N1CCCN(c2nnc(C3CC3)s2)CC1,1.365%
12,COc1cccc(S(=O)(=O)NC(=O)c2c(C)noc2C(C)C)c1,-5.099%
13,CNc1cc(C)nc(-c2cc(NCCO)nc3[nH]ccc23)n1,88.51%
14,Cc1ncoc1C(=O)N1C[C@@H]2CN(CC3CC3)CCO[C@@H]2C1,-7.815%
15,Cc1cccc(C2CCCN(C(=O)c3ccncc3)C2)n1 (stereo not drawn),137.8%
16,N#Cc1ccnc(N2CCN(Cc3cccc(F)c3)CC2)c1,16.74%
17,Cc1cc(=O)[nH]cc1C(=O)N1CCN(C)c2ccccc2C1,99.2%
18,N#Cc1cnn(CCN2CCOC(CNc3cccnn3)C2)c1 (stereo not drawn),-39.45%
19,Cc1ncccc1NC(=O)[C@@H]1C[C@@H]2CCN(Cc3cccs3)C[C@H]2O1.O=C(O)C(F)(F)F.O=C(O)C(F)(F)F,-1.319%
20,COc1cc(N2CCC3(CC2)CCN(c2cccnc2)C3=O)ncn1.O=C(O)C(F)(F)F,-8.044%
21,Cc1nc2cc(F)cc(C(=O)N3CCN(CC(C)O)CC3)c2nc1C (stereo not drawn),-10.08%
